From paper PMC7862700, “An all-to-all approach to the identification of sequence-specific readers for epigenetic DNA modifications on cytosine”

Tests used:
Assay in all cases: DAPPL (digital affinity profiling via proximity ligation, sequencing); 10 mM Tris-HCl pH 7.5, 50 mM NaCl, 1 mM DTT, 4% glycerol, room temperature, 30 min; GST-TFs on glutathione beads, 16-mer random dsDNA library, 0.1% formaldehyde crosslink after washing; high values mean tight binding
Conditions in all cases: protein: recombinant; tags: N-terminal GST; dsDNA, one strand shown
ELF1 = ELF1 (Homo sapiens, UniProt P32519 1-619)
How it was run: (§1)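 Binding signal is each hexamer's read frequency for a factor divided by its frequency in the tag-only sample. The factors were GST-fused human transcription factors from yeast, captured on glutathione beads, DNA-barcoded and pooled with that sample. Pools were incubated with 200 nmole of a random double-stranded 16-mer DNA library in Tris/NaCl/DTT/glycerol buffer at room temperature for 30 min, then washed, crosslinked with 0.1% formaldehyde, proximity-ligated with BsaI/T4 ligase (1 h, 37 °C), PCR-amplified and sequenced on an Illumina NextSeq500.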

FEV = target: T1, FEV (Homo sapiens, UniProt Q99581 1-238)
T1 sequence: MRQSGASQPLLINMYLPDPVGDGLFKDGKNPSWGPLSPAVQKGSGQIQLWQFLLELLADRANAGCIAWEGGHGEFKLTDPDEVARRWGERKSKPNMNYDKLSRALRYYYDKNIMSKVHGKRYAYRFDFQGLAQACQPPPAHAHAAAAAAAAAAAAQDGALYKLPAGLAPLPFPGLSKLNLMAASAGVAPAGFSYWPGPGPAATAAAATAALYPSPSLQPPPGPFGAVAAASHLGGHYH
How it was run: as §1

ETV5 = ETV5 (Homo sapiens, UniProt P41161 1-510)
How it was run: as §1

ELF4 = ELF4 (Homo sapiens, UniProt Q99607 1-663)
How it was run: as §1

ETV2 = target: T2, ETV2 (Homo sapiens, UniProt O00321 1-342)
T2 sequence: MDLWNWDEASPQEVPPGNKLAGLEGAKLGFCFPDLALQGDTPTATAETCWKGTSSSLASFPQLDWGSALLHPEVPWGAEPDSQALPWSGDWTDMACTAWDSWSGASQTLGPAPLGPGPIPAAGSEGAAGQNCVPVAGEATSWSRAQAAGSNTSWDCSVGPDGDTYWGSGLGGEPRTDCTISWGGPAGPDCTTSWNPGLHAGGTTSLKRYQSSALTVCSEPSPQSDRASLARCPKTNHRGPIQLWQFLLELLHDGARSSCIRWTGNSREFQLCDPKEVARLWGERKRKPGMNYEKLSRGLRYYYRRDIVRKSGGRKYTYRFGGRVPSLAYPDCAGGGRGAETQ
How it was run: as §1

ELF3 = target: T3, ELF3 (Homo sapiens, UniProt P78545 1-371)
T3 sequence: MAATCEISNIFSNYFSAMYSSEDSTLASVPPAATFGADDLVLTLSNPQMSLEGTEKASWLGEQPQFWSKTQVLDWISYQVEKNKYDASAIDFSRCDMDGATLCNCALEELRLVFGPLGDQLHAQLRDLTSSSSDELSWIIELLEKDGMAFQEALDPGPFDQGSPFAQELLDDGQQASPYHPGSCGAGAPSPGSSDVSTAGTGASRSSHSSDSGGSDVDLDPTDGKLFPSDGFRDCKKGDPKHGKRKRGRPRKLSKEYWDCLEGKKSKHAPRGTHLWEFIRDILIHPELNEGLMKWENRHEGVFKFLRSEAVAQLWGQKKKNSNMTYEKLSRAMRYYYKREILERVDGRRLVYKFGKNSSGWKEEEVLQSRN
How it was run: as §1

ETV1 = ETV1 (Homo sapiens, UniProt P50549 1-477)
How it was run: as §1

ERF = target: T4, ERF (Homo sapiens, UniProt P50548 1-548)
T4 sequence: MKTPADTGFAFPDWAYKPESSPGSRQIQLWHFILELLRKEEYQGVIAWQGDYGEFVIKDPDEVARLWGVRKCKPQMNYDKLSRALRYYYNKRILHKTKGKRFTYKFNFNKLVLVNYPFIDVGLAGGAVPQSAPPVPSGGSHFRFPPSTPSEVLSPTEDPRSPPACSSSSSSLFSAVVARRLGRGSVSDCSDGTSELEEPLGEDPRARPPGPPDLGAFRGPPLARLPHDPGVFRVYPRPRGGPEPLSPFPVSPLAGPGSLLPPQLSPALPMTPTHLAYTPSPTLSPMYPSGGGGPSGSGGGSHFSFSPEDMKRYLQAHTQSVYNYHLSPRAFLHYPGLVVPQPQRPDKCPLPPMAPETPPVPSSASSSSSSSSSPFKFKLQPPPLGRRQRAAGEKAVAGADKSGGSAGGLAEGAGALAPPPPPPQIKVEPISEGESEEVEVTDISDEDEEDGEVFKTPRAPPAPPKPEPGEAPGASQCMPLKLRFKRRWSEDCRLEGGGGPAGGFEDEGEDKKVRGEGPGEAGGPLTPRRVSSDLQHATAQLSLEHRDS
How it was run: as §1

ETV3L = target: T5, ETV3L (Homo sapiens, UniProt Q6ZN32 1-361)
T5 sequence: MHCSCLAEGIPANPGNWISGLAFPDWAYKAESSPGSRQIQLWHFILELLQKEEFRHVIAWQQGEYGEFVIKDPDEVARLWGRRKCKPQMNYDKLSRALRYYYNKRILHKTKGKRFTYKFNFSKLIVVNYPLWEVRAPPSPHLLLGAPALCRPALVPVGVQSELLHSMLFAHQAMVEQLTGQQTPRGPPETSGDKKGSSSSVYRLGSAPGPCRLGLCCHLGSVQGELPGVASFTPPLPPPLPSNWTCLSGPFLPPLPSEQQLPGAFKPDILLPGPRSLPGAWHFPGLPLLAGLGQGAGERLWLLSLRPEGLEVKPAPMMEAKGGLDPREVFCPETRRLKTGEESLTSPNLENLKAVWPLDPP
How it was run: as §1

ETV3 = target: T6, ETV3 (Homo sapiens, UniProt P41162-2 1-143)
T6 sequence: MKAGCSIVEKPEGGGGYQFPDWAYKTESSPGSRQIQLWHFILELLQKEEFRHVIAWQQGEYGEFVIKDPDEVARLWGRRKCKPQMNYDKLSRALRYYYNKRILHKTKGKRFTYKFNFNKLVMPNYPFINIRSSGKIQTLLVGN
How it was run: as §1

ELF4, sequence (Q99607 whole entry): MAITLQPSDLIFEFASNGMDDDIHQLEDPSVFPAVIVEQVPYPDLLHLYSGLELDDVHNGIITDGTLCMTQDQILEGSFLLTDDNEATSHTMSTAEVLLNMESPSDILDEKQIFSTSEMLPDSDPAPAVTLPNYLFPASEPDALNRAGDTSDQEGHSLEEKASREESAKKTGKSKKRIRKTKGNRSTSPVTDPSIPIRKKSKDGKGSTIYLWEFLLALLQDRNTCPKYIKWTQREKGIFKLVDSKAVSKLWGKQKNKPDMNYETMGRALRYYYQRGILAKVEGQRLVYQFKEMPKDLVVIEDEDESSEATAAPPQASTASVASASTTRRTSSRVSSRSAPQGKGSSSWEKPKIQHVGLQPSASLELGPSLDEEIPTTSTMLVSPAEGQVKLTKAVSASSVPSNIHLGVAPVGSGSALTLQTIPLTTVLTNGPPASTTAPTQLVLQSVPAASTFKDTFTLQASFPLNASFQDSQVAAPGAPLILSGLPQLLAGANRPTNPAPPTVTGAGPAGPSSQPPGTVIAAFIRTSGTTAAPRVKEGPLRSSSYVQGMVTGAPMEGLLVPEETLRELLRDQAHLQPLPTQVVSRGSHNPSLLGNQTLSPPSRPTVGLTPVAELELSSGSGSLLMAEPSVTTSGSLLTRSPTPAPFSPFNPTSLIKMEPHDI
ETV5, sequence (P41161 whole entry): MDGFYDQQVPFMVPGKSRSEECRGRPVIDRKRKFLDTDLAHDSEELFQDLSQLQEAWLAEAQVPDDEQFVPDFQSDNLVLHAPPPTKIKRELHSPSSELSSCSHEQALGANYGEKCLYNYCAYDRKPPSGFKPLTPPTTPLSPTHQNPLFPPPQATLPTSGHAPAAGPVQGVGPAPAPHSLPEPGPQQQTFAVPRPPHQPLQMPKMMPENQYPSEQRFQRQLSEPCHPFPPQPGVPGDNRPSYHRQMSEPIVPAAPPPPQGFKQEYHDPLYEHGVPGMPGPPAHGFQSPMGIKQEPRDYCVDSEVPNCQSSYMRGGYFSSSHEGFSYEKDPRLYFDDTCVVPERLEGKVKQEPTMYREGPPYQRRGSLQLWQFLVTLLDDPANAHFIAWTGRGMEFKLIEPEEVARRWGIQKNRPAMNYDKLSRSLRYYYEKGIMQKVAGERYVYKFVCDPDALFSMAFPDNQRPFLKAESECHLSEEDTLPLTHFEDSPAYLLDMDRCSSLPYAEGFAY
ELF1, sequence (P32519 whole entry, the tested form may be a part): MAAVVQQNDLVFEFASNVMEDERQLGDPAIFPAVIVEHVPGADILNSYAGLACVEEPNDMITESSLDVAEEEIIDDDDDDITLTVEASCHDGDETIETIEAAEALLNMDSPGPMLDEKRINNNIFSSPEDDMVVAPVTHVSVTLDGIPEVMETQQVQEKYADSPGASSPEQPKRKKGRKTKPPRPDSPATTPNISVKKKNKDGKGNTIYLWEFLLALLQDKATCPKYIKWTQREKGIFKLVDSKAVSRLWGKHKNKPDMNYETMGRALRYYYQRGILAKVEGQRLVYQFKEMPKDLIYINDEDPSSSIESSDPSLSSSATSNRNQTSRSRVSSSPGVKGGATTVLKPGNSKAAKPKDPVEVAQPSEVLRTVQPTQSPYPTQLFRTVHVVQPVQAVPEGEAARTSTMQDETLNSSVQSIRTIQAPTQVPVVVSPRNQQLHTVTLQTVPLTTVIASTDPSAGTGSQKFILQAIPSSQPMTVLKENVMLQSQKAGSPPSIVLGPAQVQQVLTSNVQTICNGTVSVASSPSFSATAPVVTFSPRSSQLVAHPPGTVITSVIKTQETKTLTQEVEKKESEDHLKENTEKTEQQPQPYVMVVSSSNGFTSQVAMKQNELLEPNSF
ETV1, sequence (P50549 whole entry): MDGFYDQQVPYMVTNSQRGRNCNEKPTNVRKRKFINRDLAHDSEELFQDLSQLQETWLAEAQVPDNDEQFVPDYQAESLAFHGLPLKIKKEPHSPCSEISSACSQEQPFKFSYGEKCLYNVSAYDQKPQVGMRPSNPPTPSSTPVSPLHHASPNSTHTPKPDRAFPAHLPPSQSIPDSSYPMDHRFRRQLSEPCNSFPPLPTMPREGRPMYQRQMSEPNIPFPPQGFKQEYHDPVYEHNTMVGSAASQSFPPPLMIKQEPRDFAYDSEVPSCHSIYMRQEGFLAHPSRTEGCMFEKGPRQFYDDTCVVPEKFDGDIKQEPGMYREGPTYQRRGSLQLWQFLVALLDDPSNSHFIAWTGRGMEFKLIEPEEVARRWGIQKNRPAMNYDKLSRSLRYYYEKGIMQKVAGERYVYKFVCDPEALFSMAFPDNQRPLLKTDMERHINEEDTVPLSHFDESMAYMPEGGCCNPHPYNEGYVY

Question: For GCACAC, which binding signal (ELF1) is on record?
Answer: 1.02 fold enrichment (6-mer frequency, TF over GST control)

Question: And the binding signal (FEV)?
Answer: 1.02 fold enrichment (6-mer frequency, TF over GST control)

Question: What about the binding signal (ETV5) of the same sequence?
Answer: 1.02 fold enrichment (6-mer frequency, TF over GST control)

Question: What about the binding signal (ELF4) of the same sequence?
Answer: 1.05 fold enrichment (6-mer frequency, TF over GST control)

Question: What about the binding signal (ETV2) of the same sequence?
Answer: 1.01 fold enrichment (6-mer frequency, TF over GST control)

Question: What about the binding signal (ELF3) of the same sequence?
Answer: 1.03 fold enrichment (6-mer frequency, TF over GST control)

Question: What about the binding signal (ETV1) of the same sequence?
Answer: 1 fold enrichment (6-mer frequency, TF over GST control)

Question: What about the binding signal (ERF) of the same sequence?
Answer: 1.12 fold enrichment (6-mer frequency, TF over GST control)

Question: What about the binding signal (ETV3L) of the same sequence?
Answer: 1.04 fold enrichment (6-mer frequency, TF over GST control)

Question: What about the binding signal (ETV3) of the same sequence?
Answer: 1.05 fold enrichment (6-mer frequency, TF over GST control)
